Experimental data as given in PubChem BioAssay (NCATS).
Records with an inconclusive call do not appear. The source made the active and inactive calls. Calls follow the shape of the dose curve; as a rule, active = well fitted curve in the direction sought with a large enough effect; inconclusive = small, poorly fitted or top-dose-only effect, or another doubt; inactive = no such curve, though single readings can be large; an effect the other way counts as inactive or inconclusive.

Columns and labels:
[1] = molecular target: Luciferin 4-monooxygenase (Photinus pyralis) (UniProt P08659); assay: Primary firefly luciferase (FLuc) qHTS assay for identification of artifact compounds. (AID 1845220); also: nearly all actives have a fitted effect of over 60% in size
Summary of the method: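 Enzymatic FLuc inhibition assay: compounds pre-exposed to luciferin/ATP (10 uM each) for 15 min, then purified P. pyralis enzyme at 10 nM added. Read-out: luminescence at 5 min.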

[2] = Primary fluorescence-based thiol-reactive (MSTI) qHTS assay for identification of artifact compounds. (AID 1845221);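 also: series mostly up to about 54 µM; thiol-reactive compounds lower the probe fluorescence signal; nearly all actives have a fitted effect of over 65% in size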
Summary of the method: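 Curve-fitted percent inhibition (4-parameter Hill) derived from fluorescence, Ex 525/Em 598 nm, scaled with Acetyl-MSTI and MSTI; 1 h incubation at room temperature.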

[3] = system: Nanoluciferase (engineered Oplophorus gracilirostris luciferase); assay: Primary Nanoluciferase (NLuc) qHTS assay for identification of artifact compounds. (AID 1845222);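 also: NLuc secreted into diluted conditioned medium of S16 cells; series mostly up to about 54 µM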
Summary of the method: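 S16 cell supernatant NLuc, 1:55; cpds qHTS; 15 min RT dark; Nano-Glo substrate 1:100, 5 min; luminescence; Hill fit of % inhibition.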

[4] = Primary redox qHTS assay for identification of artifact compounds. (AID 1845223)
Summary of the method: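 Redox-cycling detection via DTT (250 uM final) oxidation coupled to Amplex Red (25 uM)/HRP (250 mU/mL) in HBSS. 15 min preincubation plus 30 min after DTT, room temperature. Ex/Em 525/598 nm; 4-parameter Hill fit against DMSO and 10 uM DA3003.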

Measured: Potency

C=CC(C)(C)c1[nH]c2cccc3c2c1C[C@@H]1[C@@H]3[C@@H](OC(C)=O)[C@H](C)CN1C
inactive: [1] | [2] | [3] | [4]

OCCCCC#Cc1cncc(OC[C@@H]2CCN2)c1
inactive: [1] | [2] | [3] | [4]

CCN1C[C@]2(COC)[C@H](O)C[C@H](OC)[C@]34[C@@H]5C[C@]6(O)[C@H](OC(=O)c7ccccc7)[C@@H]5[C@@](O)([C@H]([C@H](OC)[C@H]23)[C@@H]14)[C@@H](O)[C@@H]6OC
inactive: [1] | [2] | [3] | [4]

COc1ccccc1CN[C@H]1C2CCN(CC2)[C@H]1C(c1ccccc1)c1ccccc1
inactive: [1] | [2] | [3] | [4]

COC(=O)N1CCN(C(=O)Cc2ccc(Cl)c(Cl)c2)[C@@H](CN2CCCC2)C1
inactive: [1] | [2] | [3]

COC1=CC(=O)O[C@@H](CCc2ccccc2)C1
inactive: [1] | [2] | [3] | [4]

OC1(c2ccc(Cl)cc2)c2ccccc2C2=NCCN21 (stereo not drawn)
inactive: [1] | [2] | [3] | [4]

CC(C)[C@@H](CN1CC[C@@](C)(c2cccc(O)c2)[C@@H](C)C1)NC(=O)[C@H]1Cc2ccc(O)cc2CN1
inactive: [1] | [2] | [3] | [4]

COC1CC(OC2CCC3(C=O)C(CCC4C3CCC3(C)C(C5=CC(=O)OC5)CCC43O)C2)OC(C)C1OC1OC(CO)C(O)C(O)C1O (stereo not drawn)
inactive: [1] | [2] | [3]

C[C@@]12C[C@@H](c3ccoc3)OC(=O)C1CC[C@]1(C)[C@H]2[C@H]2C=C[C@]1(O)C(=O)O2 (stereo partly drawn)
inactive: [1] | [2] | [3] | [4]
